# Source: PubChem BioAssay (The Scripps Research Institute Molecular Screening Center)
# ssDAF-12 act = S. stercoralis DAF-12 activation, primary screen. AID 652126. 370,000 compounds, 1% hits. activation, % at 6.8 µM. HEK293 ssDAF-12/GRIP1 lit1-tk-luc reporter, luminescence; % of 3 µM dafachronic acid response;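 active means activation above the mean over all tested compounds plus 3 SD, cut at about 0.9% in these data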;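 further: 0% = DMSO-only wells and 100% = 3 µM delta7-dafachronic acid wells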
# DAX1 inh-1 = blocks DAX1 repression of SF-1 activated StAR promoter; HEK293T StAR-luciferase reporter, SF-1/DAX-1 repression relief; inhibition, % at 6.8 µM; 370,000 compounds, 1.1% hits;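 active means inhibition above the mean over all tested compounds plus 3 SD, cut at about 3.6% in these data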;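 further: 0% = DAX-1 cells with DMSO and 100% = cells lacking DAX-1 with DMSO; higher inhibition means more luminescence from relief of DAX-1 repression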
# hgDAF12 agonist = activates the H. glycines DAF-12 receptor ligand-binding domain; HEK293 GAL4-hgDAF12 UAS-luciferase reporter, agonist luminescence; normalized to butyrate control; activation, % at 6.8 µM; 370,000 compounds, 1.8% hits;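 active means activation above a cutoff set at the mean of all screened compounds plus 3 SD, cut at about 10% in these data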;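 further: 0% = DMSO wells and 100% = sodium butyrate wells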
# DAX1 inh-2 = inhibits human nuclear receptor DAX1; P51843; HEK293 Gal4-DAX1 luciferase reporter, luminescence; inhibition, % at 6.75 µM; 340,000 compounds, 0.99% hits; AID 504766;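 active means inhibition above the mean over all tested compounds plus 3 SD, cut at about 4.2% in these data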;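 further: 0% = DAX1-transfected cells with DMSO and 100% = empty-vector control cells with DMSO; inhibition shows as a rise in luminescence from relieved DAX1 repression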
# Target sequence (P51843 207-470 limits assumed): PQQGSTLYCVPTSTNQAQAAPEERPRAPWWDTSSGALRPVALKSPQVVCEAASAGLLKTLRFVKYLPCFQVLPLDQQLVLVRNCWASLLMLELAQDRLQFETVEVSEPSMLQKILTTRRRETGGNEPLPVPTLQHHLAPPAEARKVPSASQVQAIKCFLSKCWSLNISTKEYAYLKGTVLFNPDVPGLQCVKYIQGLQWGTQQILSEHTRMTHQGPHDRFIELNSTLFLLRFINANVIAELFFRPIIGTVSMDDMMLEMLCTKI
# hcDAF12 agonist = activators of H. contortus DAF-12 nuclear receptor. HEK293 hcDAF-12 lit1-tk-luc reporter, luminescence; 0% DMSO, 100% Δ7-dafachronic acid. activation, % at 6.8 µM. 370,000 compounds, 1.4% hits. AID 652067;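 active means activation above the mean of all tested compounds plus 3 SD, cut at about 5.5% in these data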;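 further: 100% = response to 3 µM Δ7-dafachronic acid high control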
# Active calls of the source: *; . = no result given. An excerpt weighted towards active compounds, which were near 4.1% of everything screened.
SMILES,ssDAF-12 act,DAX1 inh-1,hgDAF12 agonist,DAX1 inh-2,hcDAF12 agonist
O=S1(=O)N[C@@H](Cc2ccccc2)COc2cccc(N3CCCCC3)c21,-0.9,-0.8,0.3,.,-1.4
O=c1c2ccc(F)cc2nc2sc(Nc3ccc4c(c3)CCC4)nn12,0.2,.,10.6*,.,2.5
O=C1CCC[C@H]2C[C@H](NCc3ccc(F)cc3)CC[C@]23CCCN13,-1.6,.,0.1,.,-1.4
CCN(CC)C(CNC(=O)CSc1nnnn1-c1ccc(C)c(C)c1)c1ccco1 (configuration not stated),-1.1,-1.9,-1.5,-1.0,-0.3
CC(C)(C)N(NC(=O)NCCCl)C(=O)c1ccccc1Cl,-0.4,-0.8,-4.7,.,1.7
COc1ccc(-n2c(SC/C=C/c3ccccc3)nnc2-c2cccs2)cc1,-2.0,-1.8,1.5,.,-2.3
CC(C)Oc1cccc(C2NC(=O)c3ccccc3O2)c1 (configuration not stated),-0.5,0.4,2.3,4.7*,2.0
O=C(NCC1CCCCC1)c1cc2ccccc2cc1O,-1.3,-1.3,1.9,0.4,-2.3
CC(=O)Nc1ccc(NC(C)=C(C#N)C#N)cc1,-1.0,-0.2,-1.9,4.3*,0.6
Cc1ccc2cc(F)c(F)c(F)c2n1,1.5*,1.3,7.1,.,1.6
COc1ccc(/C=C2\CCC(C3CCCC3)C2=O)cc1 (configuration not stated),0.1,0.8,5.1,3.5,1.6
Fc1cccc(Cc2c(-c3ccccc3)nc3c4ccccc4ccn23)c1,1.4*,1.1,4.8,.,3.8
COc1cccc(/C=N/NC(=O)C[n+]2ccccc2)c1OC,2.3*,-0.5,-3.3,-0.6,0.3
COC(=O)C1=C(C)N(Cc2ccc(C(F)(F)F)cc2)C(=NCc2ccc(C(F)(F)F)cc2)NC1c1ccccc1 (configuration not stated),-0.3,-0.1,7.2,.,0.5
COC(=O)[C@]12C[C@H](CC(=O)NCc3cccc4ccccc34)C(=O)N(CCc3ccc(OC)c(OC)c3)C1=C[C@H](C(C)(C)C)O[C@@H]2C,-1.6,-0.1,-0.9,.,-2.3
COC(=O)[C@]12C[C@H](CC(=O)NCCCN3CCCC3=O)C(=O)N(CCC3=CCCCC3)C1=C[C@H](C(C)C)O[C@@H]2C1CC1,-2.1,-0.2,-3.1,.,-2.1
COc1cc(=O)[nH]c(SC(C)C(=O)Nc2ccc3ccccc3c2)n1 (configuration not stated),-0.3,-0.1,0.3,0.1,2.6
CCn1c(=O)c(C(=O)NCc2ccc(F)cc2)c(O)c2ccccc21,-0.6,-0.5,-0.8,4.7*,-1.0
COc1cccc(CNC(=O)[C@H]2CCCN2C(=O)[C@H]2CCCN2C(=O)c2c(F)cccc2F)c1,0.0,-0.4,-0.4,.,0.8
S=C(Nc1ccccc1Oc1ccccc1)Nc1cccc(Cl)c1Cl,1.0*,-0.3,-0.1,-0.4,3.7
CC1CCN(C(=O)CCCOc2ccc(Cl)cc2)CC1,1.3*,0.2,3.1,0.9,-0.8
O/N=C(/CCc1ccccc1)c1ccc2c(c1)OCCO2,-1.5,3.5,11.2*,1.1,1.6
S=c1[nH]nc(-c2ccncc2)n1/N=C/C(Cl)=C\c1ccccc1,-1.4,1.4,12.1*,-0.1,1.4
S=C(Nc1ccc(Cl)c(Cl)c1)Nc1nnc(-c2ccncc2)s1,-1.1,.,0.7,.,-0.5
O=C(c1cc(-c2ccc(F)cc2)on1)N1CCCc2ccccc21,-0.9,-0.3,5.5,-0.9,0.3
SMILES,ssDAF-12 act,DAX1 inh-1,hgDAF12 agonist,DAX1 inh-2,hcDAF12 agonist
O=C(Nc1cccc(-c2cn3c(n2)SCC3)c1)c1ccc2ccccc2n1,0.4,2.9,12.1*,-0.8,4.3
CC(=O)/C=C1/C(=O)Nc2ccccc21,0.3,-0.4,1.8,0.4,6.0*
Cc1ccc(C2NC(=O)c3n[nH]c(C(C)C)c32)cc1 (configuration not stated),-1.5,-0.2,-1.1,.,-0.3
O=C(CNC(=O)Cc1ccccc1)N=Nc1c(O)[nH]c2ccccc12,0.0,-0.2,2.3,0.5,0.7
COc1cc(C=Nn2c(-c3n[nH]c4c3CCC4)n[nH]c2=S)ccc1OCc1ccccc1,-0.5,0.5,6.0,.,3.5
CN(C)C(=O)C12CCC(C)(C(=O)C1Br)C2(C)C (configuration not stated),1.0*,-0.5,0.5,-0.8,0.3
Cc1cc(C)nc(N/C(=N\S(=O)(=O)Cc2ccccc2)Nc2ccccc2Br)n1,-0.1,0.5,2.6,4.4*,1.4
O=C(NC1CCCCC1)N1CCc2ccccc2C1,-1.1,2.2,12.9*,1.3,1.6
Cc1ccc2nc(NC(=O)COC(=O)c3ccco3)sc2c1,-0.3,1.5,9.0,0.8,5.8*
O=C(c1ccccc1)c1ccc2ccccc2c1,-1.3,-1.4,3.1,5.3*,0.2
CCOc1ccc(NC(=O)CSc2nccn2Cc2ccco2)cc1,-0.6,-2.5,6.2,1.2,2.0
O=C(c1cc2ccccc2oc1=O)N(Cc1ccc(F)cc1)C1CCS(=O)(=O)C1 (configuration not stated),-0.2,2.2,3.0,4.5*,3.3
CCOC(=O)Cc1csc(NC(=O)/C=C/c2ccc(OC)cc2)n1,-1.3,0.2,12.2*,-4.0,-0.6
Cc1cc(C)n(-c2nc3ccccc3c3nc(C)nn23)n1,-1.4,0.1,-2.0,1.1,-2.2
COC(=O)[C@H]1C[C@@]2(C)c3ccccc3N(S(=O)(=O)c3ccccc3)[C@H]2N1,-1.2,-0.5,-1.6,.,2.6
C[C@H](O)[C@@H]1C(=O)N2CCc3c([nH]c4cccc(-c5ccccc5)c34)[C@@H]2C[C@@H]1N(C)C(=O)Nc1ccccc1,-1.3,1.5,-2.0,.,0.4
CN(CC(=O)Nc1ccc(F)cc1)C(=O)CSc1nncs1,-0.6,3.9*,1.6,1.5,0.0
Cc1ccc(-c2nnc(-c3cc(C)on3)o2)cc1,0.3,2.0,11.6*,4.1,2.6
CC[C@H](CCC(=O)N(c1ccccc1)c1ccccc1)C1CC1,-1.6,-1.0,1.5,.,-4.3
O=C(N[C@H](C(=O)N1CCC[C@H]1C(=O)NCc1ccccc1)c1ccccc1)C1CCCC1,-1.4,0.9,1.9,.,-1.1
CCOC(=O)N1C(=O)C[C@](Sc2ccc(OC)cc2)(C(=O)N2CCCC2)[C@H]1c1ccc(OC)cc1,-1.1,-2.0,1.8,.,-0.1
C[C@@H](CO)N(Cc1cn(Cc2ccccc2)nn1)S(=O)(=O)c1ccc(F)cc1Br,-0.7,0.3,-0.8,.,-1.7
COc1cccc(C(=O)NCCC2=CCCCC2)c1OC,0.7,3.2,8.2,4.5*,1.8
CCCCN1CC(=O)N2[C@H](C[C@@]3(C)c4ccccc4N(S(=O)(=O)c4ccccc4)[C@@H]23)C1=O,-1.0,-1.3,-0.2,.,-0.7
c1ccc(CNC2CC3CCC2C3)cc1 (configuration not stated),0.9*,-0.1,3.9,-1.2,0.2
